Source: PubChem (National Center for Advancing Translational Sciences (NCATS))
The entries come from a sample that favours hits as a whole.
AmpC no deterg – blocks E. coli AmpC beta-lactamase in detergent-free assay; P00811; AmpC nitrocefin hydrolysis, absorbance 480 nm, 0.0001% Triton; Potency, µM (doses to about 57.1 µM), most hits filed as inhibitors; 330,000 compounds, 0.52% hits; further: nearly all actives have a fitted effect of over 20% in size
Target sequence (P00811 whole entry, looked up): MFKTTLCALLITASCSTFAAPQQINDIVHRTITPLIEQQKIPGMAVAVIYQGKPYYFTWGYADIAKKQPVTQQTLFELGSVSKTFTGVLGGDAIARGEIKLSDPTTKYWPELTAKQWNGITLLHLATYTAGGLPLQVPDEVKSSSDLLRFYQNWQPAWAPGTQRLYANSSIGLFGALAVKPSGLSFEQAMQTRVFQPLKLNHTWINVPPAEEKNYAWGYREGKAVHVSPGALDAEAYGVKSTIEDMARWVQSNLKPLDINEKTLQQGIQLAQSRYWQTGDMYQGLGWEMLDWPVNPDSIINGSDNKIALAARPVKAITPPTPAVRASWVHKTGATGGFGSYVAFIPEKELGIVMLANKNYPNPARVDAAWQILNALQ
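AmpC (5.3 nM in the dispensed reagent) in 20 mM phosphate pH 7.0 with 0.01% (detergent screen) or 0.0001% Triton X-100 was preincubated with compounds for 15 min at room temperature. Nitrocefin was then added from an 800 uM solution, and hydrolysis was followed at 480 nm.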
AmpC detergent – blocks E. coli AmpC beta-lactamase in detergent assay; P00811; AmpC hydrolysis of nitrocefin, absorbance 480 nm, 0.01% Triton; 370,000 compounds, 0.041% hits; Potency, µM (top dose mostly 114 µM), usual class: inhibitors; further: nearly all actives have a fitted effect of over 25% in size
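AmpC (5.3 nM in the dispensed reagent) in 20 mM phosphate pH 7.0 with 0.01% (detergent screen) or 0.0001% Triton X-100 was preincubated with compounds for 15 min at room temperature. Nitrocefin was then added from an 800 uM solution, and hydrolysis was followed at 480 nm.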
Each line names hits and unclear results; the compound was inactive in the other large screens. The call rests on the fitted dose curve; in most records, active means well fitted curve in the direction sought with a large enough effect; inconclusive means small, poorly fitted or top-dose-only effect, or another doubt; inactive means no such curve, though single readings can be large; an effect the other way counts as inactive or inconclusive.

O=c1c2sc3ccccc3c2n(Cc2cccc(C(F)(F)F)c2)c(=O)n1Cc1ccco1	none (no result: AmpC no deterg)
O=C(CSc1nnnn1-c1ccccc1Cl)Nc1ccc2c(c1)OCCO2	AmpC no deterg 31.6µM
Cc1ccc2nc(-c3cccc(NC(=O)c4cccc5c(Cl)cccc45)c3)oc2c1	none (no result: AmpC no deterg)
CC(C)c1nnc(NC(=O)CCCCCN2C(=O)C3C4C=CC(C4)C3C2=O)s1 (stereo not given)	AmpC detergent inconclusive
CC(=O)c1sc(NC(=O)CN2C(=O)NC3(CCCC3)C2=O)nc1-c1ccccc1	none
CCc1ccc(C(C(=O)NCc2ccc(OC)cc2)N(CCOC)C(=O)Cc2cccs2)cc1 (stereo not given)	none
N#C/C(=C/c1ccc(O)c(O)c1)C(=O)NCc1ccc(Cl)cc1	none
Cc1cc(C)c(S(=O)(=O)NCCn2ccc3ccccc32)c(C)c1	AmpC no deterg 39.8µM, AmpC detergent inconclusive
N#C/C(=C/c1cccc(O)c1)C(=O)NCc1ccc(Cl)cc1	AmpC no deterg 20µM
COc1cccc(C2C(C(=O)c3cc4cccc(OC)c4o3)=C(O)C(=O)N2c2cc(C)on2)c1OC (stereo not given)	AmpC no deterg 20µM, AmpC detergent inconclusive
CCOC(=O)c1cc(-c2ccccc2)n(CCC(=O)NCCc2ccccc2)c1C	none (no result: AmpC no deterg)
O=C(CS(=O)(=O)c1c[nH]c2ccccc12)NC1CCCCC1	AmpC no deterg 0.5µM
COCCCNC(=O)CS(=O)(=O)Cc1nc(-c2cccc(OC)c2)oc1C	none
O=C(COC(=O)C12CC3CC(CC(Br)(C3)C1)C2)Nc1ccc2[nH]c(=O)[nH]c2c1	AmpC no deterg 32µM
O=C(Nc1ccc2nc(SCCOc3ccccc3)sc2c1)c1cccs1	none (no result: AmpC no deterg)
CCOC(CNC(=O)c1cc(C)nn1-c1ccccc1)OCC	none
O=C1S/C(=C\C=C\c2ccco2)C(=O)N1c1ccccc1	none
CCOC(=O)N1CCN(C(=O)CSc2cc(C)nc3c(-c4ccccc4OC)c(C)nn23)CC1	none
CCOC(=O)c1cc2c(ccn2C)n1CC(=O)N1C(C)CCCC1C (stereo not given)	none
Cc1ccc(C(=O)CSc2nsc(C)c2C#N)cc1	AmpC no deterg 0.25µM
O=C(CSc1nc(=O)n2ccccc2n1)NCCc1ccccc1	AmpC detergent inconclusive
O=c1c(S(=O)(=O)c2ccccc2)cn(Cc2ccc(F)cc2)c2cc(N3CCCCC3)c(F)cc12	none (no result: AmpC no deterg)
CCC(=O)NC(=S)Nc1ccc(S(=O)(=O)NC2CCCCC2)cc1	AmpC no deterg 12.6µM
CCC1CCCCN1C(=O)CSc1nnc(-c2cccc(Cl)c2)o1 (stereo not given)	AmpC no deterg 5µM, AmpC detergent inconclusive
O=C(CSc1n[nH]c(-c2ccccc2Cl)n1)N1CCN(c2ccccc2)CC1	none (no result: AmpC no deterg)
O=c1[nH]c(=S)n(Cc2ccco2)c(O)c1C=NCc1cccs1	AmpC no deterg 17.8µM
CCCN(CCC)CCNC(=O)c1cc2c(=O)oc3ccc(C)cc3c2s1	none (no result: AmpC no deterg)
CCc1ccccc1NC(=O)CNC(=O)CCc1nc2sc3c(c2c(=O)[nH]1)CCCC3	AmpC no deterg 32µM, AmpC detergent inconclusive
COc1cc(NC(=O)CN2C(=O)NC(C)(CC(C)C)C2=O)cc(OC)c1 (stereo not given)	AmpC no deterg 0.891µM
Cc1cc(C)c(S(=O)(=O)NCCc2ccccc2)c(C)c1	none
O=C(Cn1cc(SCc2ccccc2F)c2ccccc21)N1CCCCCC1	none (no result: AmpC no deterg)
Cc1cc(C(=O)NCCCN2CC(C)CC(C)C2)n(-c2ccccc2)n1 (stereo not given)	none
Cc1ccc(C)c(NC(=O)C2CCN(S(=O)(=O)c3c(C)noc3/C=C/c3cccs3)CC2)c1	none (no result: AmpC no deterg)
Cc1sc(-n2c(C)cc(C=C3C(=O)NC(=O)NC3=O)c2C)c(C#N)c1C	none
Cc1csc(CNc2ncnc3ccc(-c4ccc5c(ccn5C)c4)cc23)c1	none
Cc1cc(NC(=O)C(C)SCC(=O)Nc2ccccc2N2CCCC2)no1 (stereo not given)	none
O=C(Cc1ccc(F)cc1)NCCc1csc2nc(-c3ccc(Cl)cc3)nn12	none (no result: AmpC no deterg)
COc1ccc(S(=O)(=O)c2cn(C)c3cc(N4CCCC4)c(F)cc3c2=O)cc1	none (no result: AmpC no deterg)
O=C1CC(NS(=O)(=O)c2cccs2)CN1c1ccc(F)cc1 (stereo not given)	AmpC no deterg 32µM, AmpC detergent inconclusive
COc1ccc(F)cc1S(=O)(=O)NCC(c1ccco1)S(=O)(=O)c1ccc(F)cc1 (stereo not given)	none (no result: AmpC no deterg)
Cc1cc(C(=O)O)ccc1-c1ccc(/C=C2\SC(=O)N(CC(=O)Nc3ccc4c(c3)OCO4)C2=O)o1	none
O=C(CCCCCNc1nc(=S)[nH]c2ccccc12)NCCc1ccc(Cl)cc1	AmpC no deterg 20µM
COc1ccccc1CCNC(=O)c1ccc(-c2nc(CSc3ccc(C)cc3)c(C)o2)cc1	none (no result: AmpC no deterg)
